Compound activity deposited in PubChem by several laboratories.
Compounds with a hit are over-represented: about 0.51% of the library has one in this group of screens.
AddAB inh = less growth of phage-infected E. coli with AddAB; E. coli expressing H. pylori AddAB, absorbance growth; inhibition, % at 11.9 µM; 0.29% of 330,000 active; AID 435030; in the data active means inhibition above about 12%
E coli growth-1 = counter-screen for AddAB inhibitors: E. coli growth inhibition | E. coli V3065 growth, OD600 absorbance, 18 h | AID 449728 | inhibition, % at 11.9 µM | 0.27% of 330,000 active;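 active means inhibition above the campaign's mean inhibition across all tested compounds plus 3 SD, cut at about 9.9% in these data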;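 further: uninfected addAB+ strain grown without phage in ampicillin broth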
E coli growth-2 = inhibitors of Escherichia coli growth. OD600, 23 h; hits give low values. OD600 absorbance (test concentration not listed). 0.21% of 330,000 active;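 active means OD600 absorbance below the run mean of sample wells minus 3.6 SD, in any replicate, cut at about 0.56 in these data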
phage Ecoli inh = E. coli growth loss with phage present | growth absorbance | inhibition, % at 11.9 µM | 0.26% of 360,000 active | AID 651602; in the data active means inhibition above about 11%
Tat transport = E. coli Tat transport inhibition | E. coli MC4100 TorA-mCherry Tat export, fluorescence | inhibition, % at 10 µM | 0.036% of 340,000 active | AID 488895;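 active means mean replicate inhibition at least 50% and at least half of replicates individually reaching 50%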;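 further: exported cargo escapes ClpAP degradation while cytoplasmic cargo is degraded and loses fluorescence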
AddAB conf = confirmation screen: growth loss of phage-infected E. coli expressing H. pylori AddAB | 64% of 880 active | E. coli V3065 expressing H. pylori AddAB, T4 phage, OD; T4 phage with gene 2 nonsense mutations | shares compounds with AddAB inh | inhibition, % at 11.9 µM;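 active means mean inhibition above a set limit taken from the earlier primary screen, cut at about 13% in these data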;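 further: higher means less bacterial growth since AddAB block lets phage replicate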
RecBCD counter = AddAB counter-screen: growth loss of RecBCD+ E. coli infected with mutant T4 phage; inhibition, % at 11.9 µM; shares compounds with AddAB inh; E. coli V66 + mutant T4 phage, OD growth; AID 488955; 73% of 880 active;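 active means mean inhibition above the mean of solvent-only control wells plus 3 SD, cut at about 4% in these data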;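 further: optical density read after an 18 h incubation at 37 °C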
Bact viability = counter-screen for AddAB inhibitors: inhibitors of bacterial viability. shares compounds with AddAB inh. absorbance (AddAB counterscreen). inhibition, % at 11.9 µM. 35% of 880 active. AID 488956; in the data active means inhibition above about 25%
RecBCD conf = growth loss of phage-infected V66 E. coli, RecBCD confirmation screen | shares compounds with phage Ecoli inh | E. coli V66 + T4 2- phage, growth OD | inhibition, % at 11.9 µM | 45% of 890 active | AID 651982;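 active means mean inhibition over triplicates exceeding the hit threshold derived in the original primary screen, cut at about 11% in these data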
Ecoli viability = counter-screen for RecBCD inhibitors: inhibitors of bacterial viability; AID 651983; E. coli viability, absorbance (OD) growth; inhibition, % at 11.9 µM; 29% of 890 active; shares compounds with phage Ecoli inh; in the data active means inhibition above about 20%;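 further: E. coli strain V66 grown with compound alone and no phage infection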
AddAB counter = growth loss of phage-infected AddAB E. coli, RecBCD counter-screen | shares compounds with phage Ecoli inh | E. coli expressing H. pylori AddAB + T4 phage, OD growth; gene 2 mutant T4, recBCD-deleted host | inhibition, % at 11.9 µM | 45% of 890 active;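 active means mean inhibition above the solvent-only control wells' mean plus 3 SD, cut at about 22% in these data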;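 further: higher means less bacterial growth from phage killing when AddAB is blocked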
Of the large screens only hits and unclear results are named; the others gave an inactive call (follow-up assays come after a bar, where shown).

COC(=O)C1=C(C(=O)OC)C2N(Cc3ccccc3)c3ccccc3[C@@]23CC(C(=O)OC)N(C(=O)NC(C)(C)C)C3=N1 (stereo not given in full)	none (no result: AddAB inh, E coli growth-1, phage Ecoli inh, Tat transport)
Nc1nc(N)c2cc(Sc3ccc4ccccc4c3)ccc2n1	AddAB inh 98.0, E coli growth-1 102.0, E coli growth-2 0.0785, phage Ecoli inh 63.4 (no result: Tat transport) | AddAB conf 97.6 | RecBCD counter 72.4 | Bact viability 94.2 | RecBCD conf 69.9 | Ecoli viability 64.8 | AddAB counter 95.4
CC(=O)N1C(C)C=C[C@]1(Cc1ccccc1)C(=O)NCc1cc(F)cc(C(F)(F)F)c1 (stereo not given in full)	none (no result: AddAB inh, E coli growth-1, phage Ecoli inh, Tat transport)
CCN1CCN(C(c2ccc(C(F)(F)F)cc2)c2ccc3cccnc3c2O)CC1 (stereo not given)	AddAB inh 26.4, E coli growth-1 38.2, phage Ecoli inh 20.9 | AddAB conf inactive | RecBCD counter 11.6 | Bact viability inactive | RecBCD conf inactive | Ecoli viability inactive | AddAB counter inactive
CCCC(=O)NC(c1ccc(OC)cc1)c1ccc2cccnc2c1O (stereo not given)	AddAB inh 28, E coli growth-1 30, phage Ecoli inh 31 | AddAB conf 25 | RecBCD counter 25 | Bact viability inactive | RecBCD conf 16 | Ecoli viability 23 | AddAB counter 23
O=c1[nH]c2ccccc2n1CCCOc1ccccc1	none
O=C(NNC(=O)c1ccc2ccccc2c1O)c1ccccc1Cl	AddAB inh 14, E coli growth-1 15, phage Ecoli inh 12 | AddAB conf inactive | RecBCD counter 10 | Bact viability inactive | RecBCD conf inactive | Ecoli viability inactive | AddAB counter inactive
O=C(NCc1nc2ccccc2[nH]1)C1=CC(c2ccccc2)CC(OCc2ccc(CO)cc2)O1 (stereo not given)	none (no result: AddAB inh, E coli growth-1, phage Ecoli inh, Tat transport)
CCCCCCCC(N)C(O)C(=O)N(C)C(CCS(C)=O)C(=O)NC(Cc1ccc(O)cc1)C(=O)NC(Cc1ccc(O)cc1)C(=O)O (stereo not given)	none (no result: AddAB inh, E coli growth-1, phage Ecoli inh, Tat transport)
Cc1cc(=O)[nH]c(N/N=C/c2ccccn2)n1	AddAB inh 18.2, E coli growth-1 12.8, phage Ecoli inh 18.8 (no result: E coli growth-2) | AddAB conf inactive | RecBCD counter 20.1 | Bact viability inactive | RecBCD conf inactive | Ecoli viability inactive | AddAB counter inactive
Cc1ccc(C(=O)Nc2ccc3ccccc3n2)cc1	none
COc1c(F)c(F)cc2c(=O)c(C(=O)O)cn(C3CC3)c12	AddAB inh 97.8, E coli growth-1 98.0, E coli growth-2 0.05, phage Ecoli inh 94.9, Tat transport 67.6 | AddAB conf 98.2 | RecBCD counter 98.8 | Bact viability 102.3 | RecBCD conf 98.5 | Ecoli viability 98.7 | AddAB counter 98.3
CN1CCN(C(c2ccc(C(F)(F)F)cc2)c2cc(Cl)c3cccnc3c2O)CC1 (stereo not given)	AddAB inh 17.5, E coli growth-1 22.6, phage Ecoli inh 24.0 (no result: E coli growth-2, Tat transport) | AddAB conf 13.6 | RecBCD counter 14.3 | Bact viability inactive | RecBCD conf inactive | Ecoli viability inactive | AddAB counter inactive
O=C(CSc1ccc(-c2ccccn2)nn1)c1ccccc1	AddAB inh 13, E coli growth-1 12, phage Ecoli inh 14 | AddAB conf inactive | RecBCD counter 11 | Bact viability inactive | RecBCD conf inactive | Ecoli viability inactive | AddAB counter 24
CC(=O)OCC1=C(C(=O)O)N2C(=O)C(NC(=O)COc3ccc(F)cc3)C2SC1 (stereo not given)	none (no result: AddAB inh, E coli growth-1)
CN1CCN(C(c2ccc(Cl)cc2)c2cc(Cl)c3cccnc3c2O)CC1 (stereo not given)	AddAB inh 13.2, E coli growth-1 19.4, phage Ecoli inh 15.5 (no result: E coli growth-2) | AddAB conf inactive | RecBCD counter 9.9 | Bact viability inactive | RecBCD conf inactive | Ecoli viability inactive | AddAB counter inactive
On1ccccc1=S	AddAB inh active, E coli growth-1 75.6, phage Ecoli inh active, Tat transport 141.8 (no result: E coli growth-2) | AddAB conf active | RecBCD counter active | Bact viability 98.0 | RecBCD conf active | Ecoli viability 105.1 | AddAB counter active
CCCCN1CC(C)C(CC(=O)NCc2ccccc2)C1=O (stereo not given)	none (no result: AddAB inh, E coli growth-1, phage Ecoli inh, Tat transport)
CCOC1OC(C(=O)N2CCN(C)CC2)=CC(C2CCCCC2)C1CCCO (stereo not given)	none (no result: AddAB inh, E coli growth-1, phage Ecoli inh, Tat transport)
CCn1cc(C(=O)O)c(=O)c2cc(F)c(N3CCN(C(=S)NC(=O)c4c(OC)cccc4OC)CC3)cc21	AddAB inh 99, E coli growth-1 98, E coli growth-2 0.07, phage Ecoli inh 99 | AddAB conf 99 | RecBCD counter 99 | Bact viability 99 | RecBCD conf 102 | Ecoli viability 102 | AddAB counter 103
Cc1nc(C=CC(=O)O)c2cc(C)oc2n1	none (no result: AddAB inh, E coli growth-1, phage Ecoli inh, Tat transport)
CC(CO)NC(=O)c1ccc2c3n(nc2c1)-c1ccc(Cl)cc1CO3 (stereo not given)	none (no result: AddAB inh, E coli growth-1, phage Ecoli inh, Tat transport)
CC(=O)NN1C(=O)c2ccccc2NC1c1cccc([N+](=O)[O-])c1 (stereo not given)	none
COC(=O)C1=C(C)NC(=O)C1=Cc1cc(C)n(-c2cc(C)cc(C)c2)c1C	none (no result: AddAB inh, E coli growth-1, phage Ecoli inh, Tat transport)
O=c1cc(-c2ccccc2)oc2cc(O)c(O)c(O)c12	E coli growth-1 11, phage Ecoli inh 12 | RecBCD conf inactive | Ecoli viability inactive | AddAB counter inactive
Cc1[nH]nc(C(=O)NN=Cc2ccccc2Cl)c1N=NN(C)C	phage Ecoli inh 14 (no result: AddAB inh, E coli growth-1, E coli growth-2) | RecBCD conf inactive | Ecoli viability inactive | AddAB counter 42
O=[N+]([O-])c1ccc(N2CCN(Cc3ccccc3)CC2)s1	none
CCc1nnc(NS(=O)(=O)c2ccc(N3C(=O)c4ccccc4C3=O)cc2)s1	none
COc1cccc(C(=O)Nc2nnc(-c3ccc(Cl)cc3)o2)c1	none
